According to the supplement of paper PMC12669032:

How the values were obtained:
Assay in all cases: growth AUC relative to DMSO control (median of replicates) (fraction); higher = more growth (less inhibition), active = hit call of the paper
Details in all cases: 20 µM; 24 h;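 active = AUC reduced over 20% with Padj below 0.05 in at least 2 of 3 replicates; inactive = otherwise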
Akkermansia muciniphila = tested on: Akkermansia muciniphila
In short: (§1)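 Gut bacterial monocultures were grown anaerobically at 37 °C in mGAM from a starting OD600 of 0.05 with 20 µM compound (1% DMSO), in round-bottom 96-well plates under pierced gas-permeable seals, and OD600 was read hourly for 24 h. With the minimum OD set to 0, area under the growth curve was normalised to the plate median of solvent-only wells, or to row and column medians on the industrial chemical plate. Each value is the median of three biological replicates grown on separate days.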

Bacteroides caccae = tested on: Bacteroides caccae
In short: as §1

Bacteroides clarus = tested on: Bacteroides clarus
In short: as §1

Bacteroides dorei = tested on: Bacteroides dorei
In short: as §1

Bacteroides stercoris = tested on: Bacteroides stercoris
In short: as §1

[1] = tested on: Bacteroides thetaiotaomicron
In short: as §1

Bacteroides uniformis = tested on: Bacteroides uniformis
In short: as §1

[2] = tested on: Bifidobacterium longum subsp. longum
In short: as §1

Clostridium difficile = tested on: Clostridium difficile
In short: as §1

Collinsella aerofaciens = tested on: Collinsella aerofaciens
In short: as §1

Coprococcus comes = tested on: Coprococcus comes
In short: as §1

Escherichia coli ED1a = tested on: Escherichia coli ED1a
In short: as §1

Escherichia coli IAI1 = tested on: Escherichia coli IAI1
In short: as §1

Eubacterium rectale = tested on: Eubacterium rectale
In short: as §1

[3] = tested on: Fusobacterium nucleatum subsp. animalis
In short: as §1

Lactobacillus gasseri = tested on: Lactobacillus gasseri
In short: as §1

Lactobacillus paracasei = tested on: Lactobacillus paracasei
In short: as §1

Odoribacter splanchnicus = tested on: Odoribacter splanchnicus
In short: as §1

[4] = tested on: Parabacteroides distasonis
In short: as §1

Parabacteroides merdae = tested on: Parabacteroides merdae
In short: as §1

Measured: growth AUC

CCCN(CCOc1c(Cl)cc(Cl)cc1Cl)C(=O)NC=O
inactive: Akkermansia muciniphila 1.04 | Bacteroides caccae 0.938 | Bacteroides clarus 0.948 | Bacteroides dorei 0.947 | Bacteroides stercoris 1.07 | [1] 0.94 | Bacteroides uniformis 0.957 | [2] 0.968 | Clostridium difficile 1.01 | Collinsella aerofaciens 0.995 | Coprococcus comes 0.965 | Escherichia coli ED1a 1.04 | Escherichia coli IAI1 0.993 | Eubacterium rectale 1.02 | [3] 1.01 | Lactobacillus gasseri 1.09 | Lactobacillus paracasei 0.9 | Odoribacter splanchnicus 0.956 | [4] 0.925 | Parabacteroides merdae 0.991

O=C(O)CNC(=O)c1cnccc1C(F)(F)F
inactive: Akkermansia muciniphila 1.02 | Bacteroides caccae 1 | Bacteroides clarus 1.02 | Bacteroides dorei 0.976 | Bacteroides stercoris 1.07 | [1] 0.99 | Bacteroides uniformis 1.02 | [2] 1.06 | Clostridium difficile 0.924 | Collinsella aerofaciens 0.989 | Coprococcus comes 0.96 | Escherichia coli ED1a 1.03 | Escherichia coli IAI1 1.02 | Eubacterium rectale 1.01 | [3] 1.14 | Lactobacillus gasseri 0.903 | Lactobacillus paracasei 1.11 | Odoribacter splanchnicus 1.02 | [4] 1.03 | Parabacteroides merdae 0.992

O=C(O)c1ccc(Cl)cc1Cl
inactive: Akkermansia muciniphila 0.987 | Bacteroides caccae 1.03 | Bacteroides clarus 0.989 | Bacteroides dorei 0.994 | Bacteroides stercoris 0.959 | [1] 1.01 | Bacteroides uniformis 0.977 | [2] 0.699 | Clostridium difficile 0.997 | Collinsella aerofaciens 1.02 | Coprococcus comes 1 | Escherichia coli ED1a 0.986 | Escherichia coli IAI1 0.993 | Eubacterium rectale 0.957 | [3] 0.891 | Lactobacillus gasseri 0.991 | Lactobacillus paracasei 0.994 | Odoribacter splanchnicus 1.01 | [4] 0.984 | Parabacteroides merdae 0.989

O=c1cccc2n1CCn1c-2cccc1=O
inactive: Akkermansia muciniphila 1.11 | Bacteroides caccae 1.03 | Bacteroides clarus 0.986 | Bacteroides dorei 0.918 | Bacteroides stercoris 1 | [1] 0.995 | Bacteroides uniformis 1.02 | [2] 0.969 | Clostridium difficile 0.993 | Collinsella aerofaciens 0.98 | Coprococcus comes 1.01 | Escherichia coli ED1a 0.992 | Escherichia coli IAI1 0.968 | Eubacterium rectale 0.956 | [3] 0.971 | Lactobacillus gasseri 0.982 | Lactobacillus paracasei 1.02 | Odoribacter splanchnicus 0.982 | [4] 1.04 | Parabacteroides merdae 1.01

CCSC(=O)N(CC(C)C)CC(C)C
inactive: Akkermansia muciniphila 0.967 | Bacteroides caccae 1.05 | Bacteroides clarus 1 | Bacteroides dorei 1.02 | Bacteroides stercoris 0.987 | [1] 1.01 | Bacteroides uniformis 0.994 | [2] 0.842 | Clostridium difficile 0.993 | Collinsella aerofaciens 1.04 | Coprococcus comes 1.02 | Escherichia coli ED1a 1.02 | Escherichia coli IAI1 1.02 | Eubacterium rectale 0.903 | [3] 1.03 | Lactobacillus gasseri 1.22 | Lactobacillus paracasei 0.942 | Odoribacter splanchnicus 0.985 | [4] 0.993 | Parabacteroides merdae 0.987

Nc1ccc(O)cc1
inactive: Akkermansia muciniphila 0.951 | Bacteroides caccae 1 | Bacteroides clarus 1.01 | Bacteroides dorei 0.998 | Bacteroides stercoris 1.11 | [1] 1.01 | Bacteroides uniformis 1.03 | [2] 0.921 | Clostridium difficile 1.01 | Collinsella aerofaciens 1.01 | Coprococcus comes 1.01 | Escherichia coli ED1a 1.06 | Escherichia coli IAI1 1.01 | Eubacterium rectale 1.12 | [3] 1.12 | Lactobacillus gasseri 1.08 | Lactobacillus paracasei 1.08 | Odoribacter splanchnicus 1.05 | [4] 0.954 | Parabacteroides merdae 1.04

Cc1[nH]n(C)c(=O)c1C(=O)c1ccc(C(F)(F)F)cc1S(C)(=O)=O
inactive: Akkermansia muciniphila 0.91 | Bacteroides caccae 1.06 | Bacteroides clarus 0.997 | Bacteroides dorei 1.02 | Bacteroides stercoris 1.01 | [1] 0.978 | Bacteroides uniformis 1.01 | [2] 0.977 | Clostridium difficile 0.989 | Collinsella aerofaciens 1 | Coprococcus comes 0.991 | Escherichia coli ED1a 1.01 | Escherichia coli IAI1 1.08 | Eubacterium rectale 0.972 | [3] 1.01 | Lactobacillus gasseri 1.02 | Lactobacillus paracasei 1.03 | Odoribacter splanchnicus 1.02 | [4] 1.04 | Parabacteroides merdae 0.974

NC(=O)Cc1cccc2ccccc12
inactive: Akkermansia muciniphila 1.01 | Bacteroides caccae 1 | Bacteroides clarus 1.03 | Bacteroides dorei 0.988 | Bacteroides stercoris 1.15 | [1] 1.03 | Bacteroides uniformis 1.01 | [2] 0.977 | Clostridium difficile 1.01 | Collinsella aerofaciens 0.981 | Coprococcus comes 1.04 | Escherichia coli ED1a 0.99 | Escherichia coli IAI1 1.01 | Eubacterium rectale 0.994 | [3] 1.06 | Lactobacillus gasseri 1.04 | Lactobacillus paracasei 1.01 | Odoribacter splanchnicus 0.992 | [4] 1.01 | Parabacteroides merdae 1.01

C#CCOC(=O)[C@@H](C)Oc1ccc(Oc2ncc(Cl)cc2F)cc1
inactive: Akkermansia muciniphila 0.914 | Bacteroides caccae 0.998 | Bacteroides clarus 0.985 | Bacteroides dorei 1.02 | Bacteroides stercoris 1.05 | [1] 0.975 | Bacteroides uniformis 0.942 | [2] 1.04 | Clostridium difficile 0.99 | Collinsella aerofaciens 0.964 | Coprococcus comes 0.978 | Escherichia coli ED1a 1.01 | Escherichia coli IAI1 0.987 | Eubacterium rectale 0.982 | [3] 0.903 | Lactobacillus gasseri 0.962 | Lactobacillus paracasei 0.997 | Odoribacter splanchnicus 0.982 | [4] 1 | Parabacteroides merdae 0.979

CC(C)N(C)S(=O)(=O)NC(=O)c1cc(-n2c(=O)cc(C(F)(F)F)[nH]c2=O)c(F)cc1Cl
inactive: Akkermansia muciniphila 0.971 | Bacteroides caccae 0.993 | Bacteroides clarus 0.983 | Bacteroides dorei 0.967 | Bacteroides stercoris 1.1 | [1] 1 | Bacteroides uniformis 1.03 | [2] 0.962 | Clostridium difficile 0.982 | Collinsella aerofaciens 0.953 | Coprococcus comes 0.971 | Escherichia coli ED1a 0.995 | Escherichia coli IAI1 1 | Eubacterium rectale 0.959 | [3] 1.08 | Lactobacillus gasseri 1.03 | Lactobacillus paracasei 0.893 | Odoribacter splanchnicus 1.03 | [4] 0.961 | Parabacteroides merdae 1.02

CCCNCCOc1c(Cl)cc(Cl)cc1Cl
inactive: Akkermansia muciniphila 0.946 | Bacteroides caccae 0.972 | Bacteroides clarus 0.979 | Bacteroides dorei 0.985 | Bacteroides stercoris 0.898 | [1] 0.979 | Bacteroides uniformis 1 | [2] 0.918 | Clostridium difficile 0.973 | Collinsella aerofaciens 0.98 | Coprococcus comes 0.927 | Escherichia coli ED1a 0.944 | Escherichia coli IAI1 0.953 | Eubacterium rectale 0.924 | [3] 0.918 | Lactobacillus gasseri 0.953 | Lactobacillus paracasei 0.966 | Odoribacter splanchnicus 0.999 | [4] 0.972 | Parabacteroides merdae 0.997

CCCCCCCC(=O)Oc1c(Br)cc(C#N)cc1Br
inactive: Akkermansia muciniphila 1.06 | Bacteroides caccae 0.934 | Bacteroides clarus 0.959 | Bacteroides dorei 1.04 | Bacteroides stercoris 0.842 | [1] 1.04 | Bacteroides uniformis 0.983 | [2] 1.06 | Clostridium difficile 1.02 | Collinsella aerofaciens 0.971 | Coprococcus comes 1.01 | Escherichia coli ED1a 0.973 | Escherichia coli IAI1 0.924 | Eubacterium rectale 1.15 | [3] 0.966 | Lactobacillus gasseri 0.987 | Lactobacillus paracasei 0.863 | Odoribacter splanchnicus 1.12 | [4] 0.975 | Parabacteroides merdae 0.922

O=S(=O)(Oc1ccc(Cl)cc1)c1ccccc1
inactive: Akkermansia muciniphila 0.785 | Bacteroides caccae 0.959 | Bacteroides clarus 0.967 | Bacteroides dorei 0.941 | Bacteroides stercoris 0.874 | [1] 0.964 | Bacteroides uniformis 0.972 | [2] 1.01 | Clostridium difficile 1 | Collinsella aerofaciens 0.978 | Coprococcus comes 0.997 | Escherichia coli ED1a 0.981 | Escherichia coli IAI1 0.967 | Eubacterium rectale 0.874 | [3] 0.872 | Lactobacillus gasseri 0.99 | Lactobacillus paracasei 1.08 | Odoribacter splanchnicus 0.987 | [4] 0.974 | Parabacteroides merdae 0.957

Nc1nc2ccccc2[nH]1
inactive: Akkermansia muciniphila 1.06 | Bacteroides caccae 0.96 | Bacteroides clarus 1.01 | Bacteroides dorei 0.911 | Bacteroides stercoris 1.01 | [1] 1.02 | Bacteroides uniformis 0.94 | [2] 1.03 | Clostridium difficile 0.973 | Collinsella aerofaciens 0.943 | Coprococcus comes 0.971 | Escherichia coli ED1a 0.976 | Escherichia coli IAI1 0.986 | Eubacterium rectale 1.08 | [3] 0.932 | Lactobacillus gasseri 0.883 | Lactobacillus paracasei 0.969 | Odoribacter splanchnicus 0.942 | [4] 0.615 | Parabacteroides merdae 0.933

Cc1cc(N(C)C)nc(Cl)n1
inactive: Akkermansia muciniphila 0.999 | Bacteroides caccae 0.916 | Bacteroides clarus 1.02 | Bacteroides dorei 0.985 | Bacteroides stercoris 1.26 | [1] 1.02 | Bacteroides uniformis 0.98 | [2] 0.985 | Clostridium difficile 0.976 | Collinsella aerofaciens 0.977 | Coprococcus comes 0.97 | Escherichia coli ED1a 1.02 | Escherichia coli IAI1 0.992 | Eubacterium rectale 1.06 | [3] 1.11 | Lactobacillus gasseri 0.947 | Lactobacillus paracasei 0.99 | Odoribacter splanchnicus 0.998 | [4] 1.03 | Parabacteroides merdae 0.998

CCc1cccc(C)c1NC(C)C(=O)O (racemic)
inactive: Akkermansia muciniphila 1.21 | Bacteroides caccae 1.01 | Bacteroides clarus 0.98 | Bacteroides dorei 0.931 | Bacteroides stercoris 0.965 | [1] 1.03 | Bacteroides uniformis 0.996 | [2] 1.04 | Clostridium difficile 1.03 | Collinsella aerofaciens 0.985 | Coprococcus comes 1.04 | Escherichia coli ED1a 0.986 | Escherichia coli IAI1 0.977 | Eubacterium rectale 1.19 | [3] 1.04 | Lactobacillus gasseri 0.97 | Lactobacillus paracasei 0.968 | Odoribacter splanchnicus 0.999 | [4] 0.978 | Parabacteroides merdae 1

c1ccc2c(c1)ccc1ccccc12
inactive: Akkermansia muciniphila 1.02 | Bacteroides caccae 0.983 | Bacteroides clarus 1.01 | Bacteroides dorei 0.996 | Bacteroides stercoris 0.999 | [1] 1.01 | Bacteroides uniformis 1 | [2] 1.01 | Clostridium difficile 1 | Collinsella aerofaciens 1.02 | Coprococcus comes 0.965 | Escherichia coli ED1a 1.01 | Escherichia coli IAI1 1.01 | Eubacterium rectale 1.01 | [3] 0.985 | Lactobacillus gasseri 0.994 | Lactobacillus paracasei 0.999 | Odoribacter splanchnicus 1.01 | [4] 1.04 | Parabacteroides merdae 1.01
